# Test results from PubChem BioAssay (EPA / NIEHS).
# Calls of active or inactive are those of the source. The calls were made as follows: active = hit-call score of the fitted dose curve at least 0.9, where 1 is the maximum; inactive = score below 0.9.
# Key:
# Details in all cases: mRNA level, 48 h; actives raise or lower the signal
# [1] = read-out: JUN Transcription Factor, JUN (gene 3725); experiment: LTEA_HepaRG_JUN: Life Technologies and Expression Analysis (LTEA) Assay for JUN Transcription Factor using HepaRG (AID 2283513)
# How it was run: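 Human HepaRG liver cells receive test chemicals in 0.5% DMSO for 48 h across an eight-point range topping at 100 uM. Expression changes in JUN are scored in both directions against the DMSO vehicle.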
# [2] = read-out: Lipase C (LIPC), LIPC (gene 3990); experiment: LTEA_HepaRG_LIPC: Life Technologies and Expression Analysis (LTEA) Assay for Lipase C (LIPC) using HepaRG (AID 2283514)
# How it was run: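 Differentiated human HepaRG cells in serum-free induction medium were exposed in duplicate for 48 h to eight concentrations (top 100 uM, half-log steps, 0.5% DMSO). LIPC mRNA was quantified by TaqMan qRT-PCR, normalized to ACTB, GAPDH and POLR2A, with bidirectional fitting versus DMSO.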
# [3] = read-out: Lipoprotein lipase (LPL), LPL (gene 4023); experiment: LTEA_HepaRG_LPL: Life Technologies and Expression Analysis (LTEA) Assay for Lipoprotein lipase (LPL) using HepaRG (AID 2283515)
# How it was run: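 Differentiated human HepaRG cells in serum-free induction medium were exposed in duplicate for 48 h to eight half-log concentrations (top 100 uM) in 0.5% DMSO. LPL mRNA was quantified by TaqMan qRT-PCR, normalized to ACTB, GAPDH and POLR2A.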
# [4] = read-out: MicroRNA 122 (MIR122), gene 406906; experiment: LTEA_HepaRG_MIR122: Life Technologies and Expression Analysis (LTEA) Assay for MicroRNA 122 (MIR122) using HepaRG (AID 2283516); also: the transcript read is the microRNA miR-122
# How it was run: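 HepaRG, 48 h exposure, 8-pt half-log from 100 uM, 0.5% DMSO; TaqMan qRT-PCR; bidirectional fit vs DMSO.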
# [5] = read-out: matrix metalloproteinase-10 (MMP10), MMP10 (gene 4319); experiment: LTEA_HepaRG_MMP10: Life Technologies and Expression Analysis (LTEA) Assay for matrix metalloproteinase-10 (MMP10) using HepaRG (AID 2283517)
# How it was run: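 HepaRG, collagen I, ~100,000 cells/well; serum-free induction medium; 48 h exposure, duplicate, 8-pt half-log to 100 uM, 0.5% DMSO. Readout: TaqMan qRT-PCR, normalized to ACTB/GAPDH/POLR2A; bidirectional fit vs DMSO.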
# [6] = read-out: MYC, MYC (gene 4609); experiment: LTEA_HepaRG_MYC: Life Technologies and Expression Analysis (LTEA) Assay for MYC using HepaRG (AID 2283518)
# How it was run: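 Cells are thawed, plated and cultured 48 h, then treated for 48 h with test chemicals (eight half-log concentrations from 100 uM, 0.5% DMSO vehicle). RNA is isolated and MYC expression quantified by qRT-PCR against three housekeeping genes.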
# [7] = read-out: matrix metalloproteinase-3 (MMP3), MMP3 (gene 4314); experiment: LTEA_HepaRG_MMP3: Life Technologies and Expression Analysis (LTEA) Assay for matrix metalloproteinase-3 (MMP3) using HepaRG (AID 2283519)
# How it was run: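 Differentiated human HepaRG cells, plated 48 h on collagen I, were exposed in duplicate for 48 h in serum-free induction medium to eight half-log concentrations up to 100 uM in 0.5% DMSO. MMP3 mRNA was quantified by TaqMan qRT-PCR, normalised to ACTB, GAPDH and POLR2A.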
# [8] = read-out: Paternally Expressed 10 (PEG10), PEG10 (gene 23089); experiment: LTEA_HepaRG_PEG10: Life Technologies and Expression Analysis (LTEA) Assay for Paternally Expressed 10 (PEG10) using HepaRG (AID 2283520);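 as to AC50: PEG10 transcript by qRT-PCR normalised to ACTB GAPDH and POLR2A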
# How it was run: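 Chemicals tested on HepaRG cells for 48 h, highest concentration 100 uM. PEG10 expression assessed by qRT-PCR relative to DMSO control.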
# [9] = read-out: Nuclear factor NF-kappa-B p105 subunit (Homo sapiens) (UniProt P19838); experiment: LTEA_HepaRG_NFKB1: Life Technologies and Expression Analysis (LTEA) Assay for Nuclear Factor Kappa B Subunit 1 (NFKB1) using HepaRG (AID 2283521)
# How it was run: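 NFKB1 transcript was measured by TaqMan qRT-PCR on Fluidigm arrays, normalised to three housekeeping genes and fitted in both directions against 0.5% DMSO. HepaRG cells were dosed in duplicate for 48 h in serum-free induction medium, eight half-log steps from 100 uM.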
# [10] = read-out: Protein phosphatase 2A (PPP2R4), PTPA (gene 5524); experiment: LTEA_HepaRG_PPP2R4: Life Technologies and Expression Analysis (LTEA) Assay for Protein phosphatase 2A (PPP2R4) using HepaRG (AID 2283522)
# How it was run: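 Gene-expression endpoint in HepaRG hepatic cells: 48 h treatment across eight half-log concentrations up to 100 uM in 0.5% DMSO. PPP2R4 mRNA by qRT-PCR, normalized to three endogenous control genes.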
# [11] = read-out: Phosphatase and tensin (PTEN), PTEN (gene 5728); experiment: LTEA_HepaRG_PTEN: Life Technologies and Expression Analysis (LTEA) Assay for Phosphatase and tensin (PTEN) using HepaRG (AID 2283523)
# How it was run: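 Differentiated human HepaRG cells, plated 48 h then switched to serum-free induction medium, were exposed in duplicate for 48 h to eight half-log concentrations up to 100 uM in 0.5% DMSO. PTEN mRNA measured by TaqMan qRT-PCR, normalized to ACTB/GAPDH/POLR2A, bidirectional fit versus DMSO.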
# [12] = read-out: solute carrier (SLC22A1), SLC22A1 (gene 6580); experiment: LTEA_HepaRG_SLC22A1: Life Technologies and Expression Analysis (LTEA) Assay for solute carrier (SLC22A1) using HepaRG (AID 2283524)
# How it was run: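 Human HepaRG cells were plated 48 h, switched to serum-free induction medium, then exposed in duplicate for 48 h to 8-point half-log series from 100 uM in 0.5% DMSO. SLC22A1 mRNA measured by qRT-PCR, normalized to ACTB/GAPDH/POLR2A, fitted bidirectionally versus DMSO.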
# [13] = read-out: Pyruvate Dehydrogenase Kinase 4 (PDK4), PDK4 (gene 5166); experiment: LTEA_HepaRG_PDK4: Life Technologies and Expression Analysis (LTEA) Assay for Pyruvate Dehydrogenase Kinase 4 (PDK4) using HepaRG (AID 2283525)
# How it was run: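 Differentiated human HepaRG cells, pre-cultured 48 h, were exposed in duplicate for 48 h in serum-free induction medium to eight half-log concentrations up to 100 uM in 0.5% DMSO. PDK4 mRNA was quantified by qRT-PCR, normalized to ACTB, GAPDH and POLR2A, bidirectional fitting versus DMSO.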
# [14] = read-out: NAD(P)H dehydrogenase [quinone] 1 (NQO1), NQO1 (gene 1728); experiment: LTEA_HepaRG_NQO1: Life Technologies and Expression Analysis (LTEA) Assay for NAD(P)H dehydrogenase [quinone] 1 (NQO1) using HepaRG (AID 2283526)
# How it was run: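 Human HepaRG hepatic cells received chemicals for 48 h in serum-free induction medium with 0.5% DMSO, up to 100 uM. Expression was assessed by TaqMan qRT-PCR against housekeeping controls and fitted bidirectionally against DMSO.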
# [15] = read-out: Nuclear factor erythroid 2-related factor 2 (Homo sapiens) (UniProt Q16236); experiment: LTEA_HepaRG_NFE2L2: Life Technologies and Expression Analysis (LTEA) Assay for Nuclear factor erythroid 2-related factor 2 (NFE2L2) Transcription Factor using HepaRG (AID 2283527)
# How it was run: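 Differentiated human HepaRG cells in serum-free induction medium were exposed for 48 h to eight concentrations (top 100 uM, half-log dilutions, 0.5% DMSO), in duplicate. NFE2L2 mRNA was quantified by TaqMan qRT-PCR, normalized to ACTB, GAPDH and POLR2A, with bidirectional fitting versus DMSO.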
# [16] = read-out: succinate dehydrogenase complex iron sulfur subunit B (SDHB), SDHB (gene 6390); experiment: LTEA_HepaRG_SDHB: Life Technologies and Expression Analysis (LTEA) Assay for succinate dehydrogenase complex iron sulfur subunit B (SDHB) using HepaRG (AID 2283528)
# How it was run: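 SDHB transcript level read by TaqMan qRT-PCR, housekeeping-normalised (ACTB, GAPDH, POLR2A), after 48 h chemical treatment of plated HepaRG cells; eight concentrations top 100 uM, half-log steps, 0.5% DMSO, duplicates; fitted both directions against DMSO.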
# [17] = read-out: Signal transducer and activator of transcription 3 (Homo sapiens) (UniProt P40763); experiment: LTEA_HepaRG_STAT3: Life Technologies and Expression Analysis (LTEA) Assay for Signal transducer and activator of transcription (STAT3) using HepaRG (AID 2283529)
# How it was run: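 Differentiated human HepaRG cells in serum-free induction medium were exposed in duplicate for 48 h to eight half-log concentrations up to 100 uM in 0.5% DMSO. STAT3 mRNA was quantified by TaqMan qRT-PCR, normalized to ACTB, GAPDH and POLR2A, and fitted bidirectionally against DMSO.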
# [18] = read-out: solute carrier (SLCO1B1), SLCO1B1 (gene 10599); experiment: LTEA_HepaRG_SLCO1B1: Life Technologies and Expression Analysis (LTEA) Assay for solute carrier (SLCO1B1) using HepaRG (AID 2283530)
# How it was run: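 Gain or loss of SLCO1B1 mRNA is fitted against the 0.5% DMSO vehicle in human HepaRG liver cells treated 48 h at up to 100 uM in half-log steps. Expression comes from qRT-PCR normalized to endogenous controls.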
# [19] = read-out: sulfotransferase 2A1 (SULT2A1), SULT2A1 (gene 6822); experiment: LTEA_HepaRG_SULT2A1: Life Technologies and Expression Analysis (LTEA) Assay for sulfotransferase 2A1 (SULT2A1) using HepaRG (AID 2283531)
# How it was run: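 Cells were plated and cultured 48 h, switched to serum-free induction medium, then dosed in duplicate for 48 h (8 concentrations, max 100 uM). RNA was isolated and SULT2A1 expression measured by qRT-PCR; gain or loss of signal fitted relative to DMSO.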
# [20] = read-out: Transforming Growth Factor (TGFA), TGFA (gene 7039); experiment: LTEA_HepaRG_TGFA: Life Technologies and Expression Analysis (LTEA) Assay for Transforming Growth Factor (TGFA) using HepaRG (AID 2283532)
# How it was run: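 Differentiated human HepaRG cells, plated 48 h then switched to serum-free induction medium, were exposed in duplicate for 48 h to 8-point half-log series from 100 uM in 0.5% DMSO. TGFA mRNA measured by qRT-PCR, normalized to ACTB/GAPDH/POLR2A, bidirectional fit versus DMSO.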
# Chain of Signal transducer and activator of transcription 3 (Homo sapiens) (P40763 whole entry, looked up): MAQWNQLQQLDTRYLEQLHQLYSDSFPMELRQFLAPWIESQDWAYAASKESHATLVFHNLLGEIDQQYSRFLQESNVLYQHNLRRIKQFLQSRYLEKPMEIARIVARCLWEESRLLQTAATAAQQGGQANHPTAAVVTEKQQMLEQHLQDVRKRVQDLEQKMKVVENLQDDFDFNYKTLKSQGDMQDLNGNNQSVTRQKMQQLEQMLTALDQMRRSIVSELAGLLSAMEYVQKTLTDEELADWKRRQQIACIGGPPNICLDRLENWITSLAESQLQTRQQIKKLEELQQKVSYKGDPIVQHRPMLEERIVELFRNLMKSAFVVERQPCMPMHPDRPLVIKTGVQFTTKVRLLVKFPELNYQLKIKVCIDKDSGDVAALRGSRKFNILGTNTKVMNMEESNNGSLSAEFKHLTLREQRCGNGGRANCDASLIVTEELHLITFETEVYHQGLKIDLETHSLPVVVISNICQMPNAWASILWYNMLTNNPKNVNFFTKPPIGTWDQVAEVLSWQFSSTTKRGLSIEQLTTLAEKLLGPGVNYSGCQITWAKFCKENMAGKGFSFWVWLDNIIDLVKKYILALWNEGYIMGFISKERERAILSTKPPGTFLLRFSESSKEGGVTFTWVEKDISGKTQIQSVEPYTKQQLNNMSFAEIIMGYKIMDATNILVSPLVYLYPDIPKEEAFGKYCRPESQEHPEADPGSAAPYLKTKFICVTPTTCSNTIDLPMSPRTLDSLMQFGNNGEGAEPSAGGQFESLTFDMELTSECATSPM
# Chain of Nuclear factor erythroid 2-related factor 2 (Homo sapiens) (Q16236 whole entry, looked up): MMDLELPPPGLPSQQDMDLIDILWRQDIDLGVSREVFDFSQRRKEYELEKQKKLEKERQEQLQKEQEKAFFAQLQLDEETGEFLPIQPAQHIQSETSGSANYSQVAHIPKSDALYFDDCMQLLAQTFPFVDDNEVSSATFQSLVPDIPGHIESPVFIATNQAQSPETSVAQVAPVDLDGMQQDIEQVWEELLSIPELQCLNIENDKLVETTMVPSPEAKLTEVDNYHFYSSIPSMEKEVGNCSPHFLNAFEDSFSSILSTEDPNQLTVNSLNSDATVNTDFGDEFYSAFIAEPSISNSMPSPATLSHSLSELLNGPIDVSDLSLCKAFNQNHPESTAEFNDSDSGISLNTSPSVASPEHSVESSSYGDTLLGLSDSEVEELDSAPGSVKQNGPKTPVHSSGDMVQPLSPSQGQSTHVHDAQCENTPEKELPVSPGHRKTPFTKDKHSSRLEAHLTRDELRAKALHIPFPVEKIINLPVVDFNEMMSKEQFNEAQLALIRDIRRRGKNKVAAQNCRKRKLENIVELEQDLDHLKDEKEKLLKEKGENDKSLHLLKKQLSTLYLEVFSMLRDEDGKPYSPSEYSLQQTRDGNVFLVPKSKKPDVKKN
# Chain of Nuclear factor NF-kappa-B p105 subunit (Homo sapiens) (P19838 whole entry, looked up): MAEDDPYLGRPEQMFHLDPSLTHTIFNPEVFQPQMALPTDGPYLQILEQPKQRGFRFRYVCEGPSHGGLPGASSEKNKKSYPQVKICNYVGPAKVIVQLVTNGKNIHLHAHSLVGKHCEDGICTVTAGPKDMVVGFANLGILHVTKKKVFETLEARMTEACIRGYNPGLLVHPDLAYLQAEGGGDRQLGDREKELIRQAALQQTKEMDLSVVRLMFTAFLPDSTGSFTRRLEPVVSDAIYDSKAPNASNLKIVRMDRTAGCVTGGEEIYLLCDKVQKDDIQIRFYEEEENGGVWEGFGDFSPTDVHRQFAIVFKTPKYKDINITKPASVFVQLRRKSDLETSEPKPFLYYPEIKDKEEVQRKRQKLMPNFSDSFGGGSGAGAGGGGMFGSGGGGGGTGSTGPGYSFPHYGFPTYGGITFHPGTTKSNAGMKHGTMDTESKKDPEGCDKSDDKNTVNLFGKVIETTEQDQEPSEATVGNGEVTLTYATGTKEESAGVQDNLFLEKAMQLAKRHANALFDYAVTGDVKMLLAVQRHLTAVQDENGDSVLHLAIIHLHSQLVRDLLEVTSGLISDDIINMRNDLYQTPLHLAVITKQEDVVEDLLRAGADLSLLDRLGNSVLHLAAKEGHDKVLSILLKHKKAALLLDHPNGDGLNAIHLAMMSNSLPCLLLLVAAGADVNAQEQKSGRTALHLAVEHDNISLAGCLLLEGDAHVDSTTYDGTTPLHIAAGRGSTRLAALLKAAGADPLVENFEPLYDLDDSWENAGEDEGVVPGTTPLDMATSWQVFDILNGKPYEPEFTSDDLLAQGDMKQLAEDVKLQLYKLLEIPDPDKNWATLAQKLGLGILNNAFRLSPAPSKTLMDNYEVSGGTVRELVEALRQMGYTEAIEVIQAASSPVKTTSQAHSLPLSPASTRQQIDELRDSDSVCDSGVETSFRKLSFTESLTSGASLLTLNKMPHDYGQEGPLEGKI
structure (smiles),measurement,setting,value
OCCOCCOCCO,outcome,[1],inactive
same,outcome,[2],inactive
same,outcome,[3],inactive
same,outcome,[4],inactive
same,outcome,[5],inactive
same,outcome,[6],inactive
same,outcome,[7],inactive
same,outcome,[8],inactive
same,outcome,[9],inactive
same,outcome,[10],inactive
same,outcome,[11],inactive
same,outcome,[12],inactive
same,outcome,[13],inactive
same,outcome,[14],inactive
same,outcome,[15],inactive
same,outcome,[16],inactive
same,outcome,[17],inactive
same,outcome,[18],inactive
same,outcome,[19],inactive
same,outcome,[20],inactive
OCc1ccccc1,outcome,[1],inactive
same,outcome,[2],inactive
same,outcome,[3],inactive
same,outcome,[4],inactive
same,outcome,[5],inactive
same,outcome,[6],inactive
same,outcome,[7],inactive
same,outcome,[8],inactive
same,outcome,[9],inactive
same,outcome,[10],inactive
same,outcome,[11],inactive
same,outcome,[12],inactive
same,outcome,[13],inactive
same,outcome,[14],inactive
same,outcome,[15],inactive
same,outcome,[16],inactive
same,outcome,[17],inactive
same,outcome,[18],inactive
same,outcome,[19],inactive
same,outcome,[20],inactive
Cc1nccn1-c1ccc(Sc2cccc(C3(C(N)=O)CCOCC3)c2)cc1,AC50,[1],19.4 µM (active)
same,AC50,[2],12.2 µM (active)
same,AC50,[3],0.913 µM (active)
same,AC50,[4],15.1 µM (active)
same,AC50,[5],17.6 µM (active)
same,AC50,[6],9.67 µM (active)
same,outcome,[7],inactive
same,AC50,[8],2.9 µM (active)
same,AC50,[9],3.18 µM (active)
same,AC50,[10],27.7 µM (active)
same,AC50,[11],28 µM (active)
same,AC50,[12],11.2 µM (active)
same,outcome,[13],inactive
same,AC50,[14],18.6 µM (active)
same,outcome,[15],inactive
same,AC50,[16],27.4 µM (active)
same,AC50,[17],1.93 µM (active)
same,AC50,[18],13.6 µM (active)
same,AC50,[19],15 µM (active)
same,AC50,[20],9.24 µM (active)
c1ccc2cc3ccccc3cc2c1,outcome,[1],inactive
same,outcome,[2],inactive
same,outcome,[3],inactive
same,outcome,[4],inactive
same,outcome,[5],inactive
same,outcome,[6],inactive
same,outcome,[7],inactive
same,outcome,[8],inactive
same,outcome,[9],inactive
same,outcome,[10],inactive
same,outcome,[11],inactive
same,outcome,[12],inactive
same,outcome,[13],inactive
same,outcome,[14],inactive
same,outcome,[15],inactive
same,outcome,[16],inactive
same,outcome,[17],inactive
same,outcome,[18],inactive
same,outcome,[19],inactive
same,outcome,[20],inactive
CCCOc1ccc(S(=O)(=O)N2CCN(CC)CC2)cc1-c1nc2c(CC)n(Cc3ccccn3)nc2c(=O)[nH]1,outcome,[1],inactive
same,outcome,[2],inactive
same,AC50,[3],56.7 µM (active)
same,outcome,[4],inactive
same,outcome,[5],inactive
same,outcome,[6],inactive
same,outcome,[7],inactive
same,outcome,[8],inactive
same,outcome,[9],inactive
same,outcome,[10],inactive
same,outcome,[11],inactive
same,outcome,[12],inactive
same,AC50,[13],31.3 µM (active)
same,outcome,[14],inactive
same,AC50,[15],25 µM (active)
same,outcome,[16],inactive
same,outcome,[17],inactive
same,AC50,[18],50 µM (active)
same,AC50,[19],18.1 µM (active)
same,outcome,[20],inactive
